# Reference: ChEMBL document CHEMBL3988442, “University of Dundee, Small-Polar-MMV Screening Library” (2021)
# Among all 69,000 compounds or so, about 1,000 (1.4%) showed an effect of 50% or more. This excerpt belongs to a sample that is enriched for strong results.
# Tested on: Leishmania donovani
# Assay: Leishmania intramacrophage assay
# Type: functional, organism-based
# Parameters: scale not given: in the data most compounds retested in dose-response had high values
SMILES,"Percent Effect (30.3 µM, […])","Percent Effect (30 µM, 30.03 µM)"
Cc1ccc(CN2CCC3(CC2)C(=O)Nc2ccccc23)s1.O=C(O)C(F)(F)F,7.529%,
Cl.NC(CC1CCCCC1)c1ccccc1 (centres undefined),68.07%,
CNC(=O)CN1CCC12CCN(C(=O)Cc1ccccc1)C2.O=C(O)C(F)(F)F (centres undefined),9.106%,
CCCN1CCC(c2nc3ccc(C)cn3n2)CC1.O=C(O)C(F)(F)F,17.32%,
CN(C)c1nccc(N2CCO[C@H]3CN(Cc4ccsc4)C[C@H]32)n1.O=C(O)C(F)(F)F,,28.84%
Cc1ccc(N2CCO[C@H]3CN(Cc4ccncc4)C[C@H]32)nn1.O=C(O)C(F)(F)F.O=C(O)C(F)(F)F.O=C(O)C(F)(F)F,,16.14%
O=C(Cc1cnccn1)N1C[C@H]2CC[C@@H]1CN(Cc1cscn1)C2,50.19%,
CNC(C)Cc1ccccc1Sc1ccc(O)cc1.Cl (centres undefined),66.06%,
CN1CC[C@@H]2OC[C@H](C(=O)N(C)Cc3ccccn3)C[C@@H]2C1.O=C(O)C(F)(F)F.O=C(O)C(F)(F)F,55.09%,
CC(C)(O)CNc1ccc(C#N)c(C(F)(F)F)c1,100.1%,
CCCn1cc(C(=O)NCCCC(N)=O)c2ccccc21,41.21%,
COc1ccnc(N2C[C@@H]3CC[C@H](C2)N(CC2CC2)C3)n1,37.63%,
COCCN1CC[C@@H]2CN(Cc3cccnc3OC)C[C@@H]2C1.O=C(O)C(F)(F)F.O=C(O)C(F)(F)F,55.04%,
CCN1CCC2(CC1)C(=O)Nc1ccc(C(=O)NC)cc12.O=C(O)C(F)(F)F,1.318%,
CCCn1nc(C)c(-c2cncn2CC2(N(C)C)CCC(C)CC2)c1C (centres undefined),1.091%,
O=C(O)C(F)(F)F.O=C(O)C(F)(F)F.c1ccc(CO[C@@H]2CN(Cc3nccs3)[C@@H]3COC[C@@H]32)nc1,56.79%,
Cc1cc(CNC2(c3ccccc3)CCCCC2)no1,4.963%,
CN(C)C[C@H]1C[C@@H]2CN(Cc3ccoc3)C[C@@H]2O1.O=C(O)C(F)(F)F.O=C(O)C(F)(F)F,4.803%,
Cc1ccc(N2CCO[C@H]3CN(Cc4ccccn4)C[C@H]32)nn1.O=C(O)C(F)(F)F.O=C(O)C(F)(F)F.O=C(O)C(F)(F)F,63.6%,
COc1ccc(-c2ccccc2CCN)c(OC)c1,75.35%,
Fc1cccnc1O[C@H]1CN(Cc2ccoc2)[C@@H]2CCCO[C@H]12.O=C(O)C(F)(F)F.O=C(O)C(F)(F)F,9.385%,
Cc1cccc(CN2C(=O)C[C@H]3[C@@H]2CCN3Cc2nccs2)n1.O=C(O)C(F)(F)F.O=C(O)C(F)(F)F,2.484%,
CC(C)(C)NC(=O)CNc1ccc(C#N)c(C(F)(F)F)c1,3.3%,
CCCN1CCC[C@]2(CCC(=O)N2Cc2ccncc2)[C@H]1CC.O=C(O)C(F)(F)F.O=C(O)C(F)(F)F,-2.592%,
CCOc1ccc(C2SCC(=O)Nc3c2c(=O)[nH]n3C(C)C)cc1 (centres undefined),-0.8562%,
O=C(O)C(F)(F)F.O=C(O)C(F)(F)F.O=C(O)C(F)(F)F.c1ccc(CO[C@@H]2CN(Cc3cccnc3)[C@@H]3COC[C@@H]32)nc1,-0.4082%,
Cc1c(C2N3C[C@]4(C)CN2C[C@](C)(C3)C4=O)[nH]c(=O)[nH]c1=O (some centres undefined),18.9%,

SMILES,"Percent Effect (30.3 µM, […])","Percent Effect (30 µM, 30.03 µM)"
CN1C[C@H](NC(=O)c2cscn2)[C@@H]2OCCC[C@@H]21.O=C(O)C(F)(F)F,54.94%,
CCCc1nc2c(c(C)c(C)n2CCN(C)C)c(N)c1CC,99.96%,
Cl.NC(Cc1nc(-c2ccccc2)no1)c1ccccc1 (centres undefined),-5.876%,
Cc1cc(CN2C[C@@H]3COC[C@]3(CN(C)C)C2)no1.O=C(O)C(F)(F)F.O=C(O)C(F)(F)F,,-27.07%
Cc1noc(C)c1CN1CCCC2(CCN(C(=O)NC3CC3)C2)C1.O=C(O)C(F)(F)F (centres undefined),,17.52%
O=C(NC1CCC1)[C@H]1C[C@H]2NCCO[C@@H]2C1,13.25%,
Fc1cccc(CN2C[C@@H]3CN(c4ncccn4)C[C@@H]3C2)c1.O=C(O)C(F)(F)F.O=C(O)C(F)(F)F,8.696%,
Cc1cccc(NC(=O)N2CCC(CO)(Nc3ccccc3)CC2)c1,33.34%,
Fc1cnc(N2CCCC3(CN(Cc4cccs4)CCO3)C2)nc1.O=C(O)C(F)(F)F (centres undefined),-13.69%,
O=C(C1CCOC1)N1CCC2(CCNCC2)C1 (centres undefined),11.74%,
Cl.Cl.NC[C@H]1[C@H]2CN(Cc3ccccc3)C[C@@H]12,,3.608%
c1ccc(N2CCCC3(CCN(Cc4nccs4)C3)C2)nc1 (centres undefined),,40.77%
NCC1[C@H]2CN(Cc3cccc(Cl)c3)C[C@@H]12 (some centres undefined),88.17%,
Cl.O=C(N[C@H]1CN[C@H]2CCCO[C@H]21)c1cscn1,,25.22%
O=C(O)C(F)(F)F.O=C(O)C(F)(F)F.O=C(c1ccco1)N1CCN2C[C@H](OCc3cccnc3)C[C@H]2C1,15.93%,
CC[C@H](C)[C@@H](CO)NC(C)Cc1ccccc1F (some centres undefined),2.411%,
CC(C)N1CC[C@@H]2OC[C@H](C(=O)Nc3cccnc3)C[C@@H]2C1.O=C(O)C(F)(F)F.O=C(O)C(F)(F)F,-12.98%,
CCCn1cc(C(=O)NCCS(N)(=O)=O)c2ccccc21,23.59%,
C[C@H]1C[C@H]2CN(Cc3ccccn3)CC[C@@H]2O1.O=C(O)C(F)(F)F.O=C(O)C(F)(F)F,19.92%,
O=C(Nc1cccnc1)[C@H]1C[C@H]2OCC[C@H]2N(CC2CC2)C1.O=C(O)C(F)(F)F.O=C(O)C(F)(F)F,5.172%,
Cc1cccc(CN2CCN3C[C@H](Oc4cncnc4)C[C@H]3C2)n1.O=C(O)C(F)(F)F.O=C(O)C(F)(F)F,42.71%,
Fc1cnc(N2CCN3C[C@H](Oc4cncnc4)C[C@H]3C2)nc1.O=C(O)C(F)(F)F.O=C(O)C(F)(F)F,16.13%,
O=C(N[C@@H]1CN[C@@H]2CCCO[C@@H]21)c1cscn1.O=C(O)C(F)(F)F,4.147%,
CNC(=O)[C@@H]1[C@H]2CNCCN2C[C@H]1c1ccccc1,3%,
COCC1CN(c2ccc(C#N)c(Cl)c2)CCO1 (centres undefined),27.15%,
O=C(O)C(F)(F)F.O=C(O)C(F)(F)F.c1cncc(CO[C@H]2CN(Cc3ccco3)[C@@H]3COC[C@H]23)c1,63.54%,
COCC1CC2(CCN(c3cc(OC)ncn3)CC2)CN1C(C)C.O=C(O)C(F)(F)F (centres undefined),17.84%,

SMILES,"Percent Effect (30.3 µM, […])","Percent Effect (30 µM, 30.03 µM)"
Cn1ccnc1CN1C[C@@H]2OCCN(c3ncccn3)[C@@H]2C1,50.19%,
Cl.O=C1CC2(CCCNC2)C(=O)N1Cc1ccccc1 (centres undefined),,10.36%
Cc1noc(C)c1CN1C[C@@H]2CC(F)(F)C[C@@H]2C1.O=C(O)C(F)(F)F,4.682%,
CC(N)Cc1ccccc1Sc1ccc(O)cc1.CC(N)Cc1ccccc1Sc1ccc(O)cc1.O=C(O)C(=O)O (centres undefined),78.04%,
O=C(O)C(F)(F)F.c1ccc(NC[C@@H]2CCC[C@@H]3CN(Cc4cccnc4)C[C@@H]32)nc1,38.85%,
O=C(C[C@@H]1COC[C@H]2CN(Cc3cccnc3)C[C@@H]12)NCC1CC1.O=C(O)C(F)(F)F.O=C(O)C(F)(F)F,18.63%,
Cc1ncc2c(c1-c1noc(-c3cscn3)n1)CCNC2,-9.596%,
Cc1cc(CNC2(c3ccccc3)CCCCC2)on1,51.47%,
N#Cc1ccc(N2CCC(OC3CCOCC3)CC2)cc1Cl,58.7%,
COCCN1C[C@@H]2OCCN(c3ccnc(N(C)C)n3)[C@@H]2C1,23.22%,
COCC(=O)N1CCC2(CCN(Cc3cccnc3)C2)CC1.O=C(O)C(F)(F)F.O=C(O)C(F)(F)F,22.03%,
N#Cc1ccc(NC2CCN(c3ncccn3)CC2)cc1Cl,-22.27%,
O=C(O)C(F)(F)F.O=C(O)C(F)(F)F.O=C(O)C(F)(F)F.c1cncc(CN2CCO[C@H]3[C@H](OCCN4CCCC4)CC[C@@H]32)c1,-1.777%,
Cc1noc([C@@H]2C[C@H]3OCC[C@H]3N(C(C)C)C2)n1.O=C(O)C(F)(F)F,-1.476%,
O=C(Cc1ccncc1)N1C[C@H]2CC[C@@H]1CN(Cc1cccnc1)C2,24.39%,
O=C(O)C(F)(F)F.c1cncc(N2CCO[C@H]3CN(CC4CCOC4)C[C@H]32)c1 (some centres undefined),31.71%,
CN1[C@H]2CC[C@@H]1CN(c1cc(Sc3cccs3)nc(N)n1)CC2,2.015%,
c1ccc(CN2C[C@@H]3OCCN(c4cccnc4)[C@@H]3C2)nc1,55.81%,
c1ccc(CCN2C[C@@H]3OCCN(c4ncccn4)[C@@H]3C2)cc1,6.788%,
Cc1cccc(CN2C[C@H](OCc3ccccn3)[C@H]3COC[C@H]32)n1.O=C(O)C(F)(F)F.O=C(O)C(F)(F)F,10.8%,
CCCN1CC[C@@H]2OC[C@H](C(=O)Nc3cccnc3)C[C@@H]2C1.O=C(O)C(F)(F)F.O=C(O)C(F)(F)F,21.37%,
CC(C)N(C)Cc1cncc2c1CCN(Cc1ccoc1)C2.Cl.Cl.Cl,28.71%,
COc1ncccc1CN1C[C@H]2CCN(c3ncccn3)C[C@H]2C1.O=C(O)C(F)(F)F,28.82%,
CNS(=O)(=O)CC(=O)NC(C)Cc1ccccc1Br (centres undefined),6.804%,
O=C(O)C(F)(F)F.O=C(O)C(F)(F)F.O=C(O)C(F)(F)F.c1ccc(CN2C[C@@H]3OCCN(c4ncccn4)[C@@H]3C2)nc1,,-0.09782%
